Results on 20 compounds are retold here after ChEMBL document CHEMBL3988442, “University of Dundee, Small-Polar-MMV Screening Library” (2021).

The target of the experiment is T1, Aspartate--tRNA(Asp/Asn) ligase (Mycobacterium tuberculosis (strain ATCC 25618 / H37Rv)) (UniProt P9WFW3).
T1 sequence (whole entry): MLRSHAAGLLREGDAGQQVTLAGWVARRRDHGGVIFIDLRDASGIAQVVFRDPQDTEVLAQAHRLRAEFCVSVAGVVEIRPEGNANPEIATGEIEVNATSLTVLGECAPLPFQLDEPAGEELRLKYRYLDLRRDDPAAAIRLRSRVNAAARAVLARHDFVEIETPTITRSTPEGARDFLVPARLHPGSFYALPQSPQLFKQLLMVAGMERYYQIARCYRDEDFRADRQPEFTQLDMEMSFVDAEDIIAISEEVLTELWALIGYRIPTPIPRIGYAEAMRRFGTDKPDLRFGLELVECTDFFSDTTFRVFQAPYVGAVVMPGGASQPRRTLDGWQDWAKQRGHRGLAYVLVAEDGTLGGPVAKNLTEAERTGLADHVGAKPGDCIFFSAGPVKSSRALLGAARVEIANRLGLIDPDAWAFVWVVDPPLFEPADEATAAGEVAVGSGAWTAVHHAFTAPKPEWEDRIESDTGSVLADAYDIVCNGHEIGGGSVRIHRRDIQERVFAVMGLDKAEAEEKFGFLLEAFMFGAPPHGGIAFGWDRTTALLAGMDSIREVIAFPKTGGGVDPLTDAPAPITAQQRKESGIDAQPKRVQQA
In words: Assay for Asp RNA synthetase-1 from Mycobacterium tuberculosis. In kind it is functional. The arrangement: scale not given: in the data most compounds retested in dose-response had high values. To be noted: 30 µM.
For the compound `Cc1cnn(CCNCc2ccc(OCC(N)=O)cc2)c1`, the Percent Effect is -4.2%. Regarding `Cn1nccc1C(=O)N1CCOC(Cc2cccc(C(F)(F)F)c2)C1` (stereo not given), the Percent Effect was -2.91%. Then `NC(=O)C1CCCN1Cc1cccc(NC(=O)c2ccsc2)c1` (stereo not given), with 2.98%; and `COCc1nc2n(n1)CCCC2Nc1nc(C2CC2)ns1` (stereo not given), with 0.0804%. For the compound `COc1cccc(S(=O)(=O)CCN2CCC3(CC2)OCCO3)c1`, the Percent Effect is -0.724%. Then `O=C(c1ccc2c(c1)CCC2)N1C[C@@H](CN2CCOCC2)[C@@H](CO)C1`, with 1.28%. `O=c1oc(-c2cccs2)nn1CC(O)c1ccc(F)cc1` (stereo not given): the Percent Effect is -0.425%.

Take `CC(O)CN1CCN(C(=O)c2cnn(-c3ccc(Cl)cc3)c2)CC1` (stereo not given): the Percent Effect is -5.67%. With `c1cn(Cc2nnc(C3CCN(c4nccs4)CC3)n2C2CC2)cn1`, the Percent Effect is -3.69%.

In the case of `Cn1cccc1C1CCCN1C(=O)NCCCn1cccn1` (stereo not given), the Percent Effect is -1%. In the case of `CN(C)C(=O)CN(C)C(=O)c1cnc(Cc2ccc(F)cc2)s1`, the Percent Effect was -1.57%. Take `Cc1cnn(C2CN(CC(O)c3ccc4c(c3)OCCO4)C2)c1` (stereo not given): the Percent Effect was -4.61%.

As for `O=C(c1ccsc1)N1C[C@@H](CN2CCCC2)[C@@H](CO)C1`, the Percent Effect was -2.54%. As to `CCS(=O)(=O)N1CCC(c2nnc(CN3CCCC3)n2C2CC2)CC1`, the Percent Effect was -0.379%. Then `NC(=O)CN1CC2(CCC1=O)CCN(Cc1cc(F)ccc1Cl)CC2`, with 0.126%. Then `CCC(=O)N1CC[C@@H](c2ccc3ccccc3c2)[C@H](O)C1`, with 2.26%. The figure for `O=C(COc1cccc(Br)c1)N1CCN(c2nccs2)CC1` is 1.41%. Regarding `O=C(NCCc1ccncc1)C1CCN(Cc2ccco2)CC1`, the Percent Effect is -3.6%. Then `CCOc1cccc(C(C)NCc2ccc(OC)c(OC)c2OC)c1` (stereo not given), with -1.94%. The figure for `CCCC(NC(=O)c1cc(C)ccc1C)c1nnn[nH]1` (stereo not given) is -2.52%.
